Source: PubChem (Broad Institute)
These entries were drawn from the full list.
aSyn UTR act = Activators via SNCA 5'UTR binding, MLPCN. alpha-synuclein 5'UTR reporter, activators screen. activity score, % (tested at 7.5 µM), hits read low. 7.1% of 300,000 active. AID 1814, 2009; in the data active = activity score below about -60%
Large screens that a line does not name were inactive.

Cc1c(C(=O)Oc2ccc(-c3cnc4ccccc4n3)cc2)cccc1[N+](=O)[O-]	aSyn UTR act -108
Brc1ccc2nc(CSc3ncn[nH]3)cn2c1	aSyn UTR act -68
NS(=O)(=O)c1ccc(Sc2nc3ccccc3s2)c([N+](=O)[O-])c1	none
C/C(=N\Nc1ncc(Cl)cc1Cl)c1ccccn1	none
CCOc1ccc2nc(NC(=O)Nc3cccs3)sc2c1	aSyn UTR act -103
Cc1csc2nc(CSc3ccc(Cl)cc3)cn12	aSyn UTR act -102.9
CCN(CC)CCCNc1ccc(-c2nnc(-c3ccc(OCC(C)C)cc3)o2)cn1	none
CCCn1c(=O)c(C(=O)N/N=C/c2ccccc2F)c(O)c2ccccc21	aSyn UTR act -94.9
CCn1c(SCC(=O)c2ccc(Cl)cc2)nnc1C(C)C	aSyn UTR act -76
Cc1cc(NC(=O)C2CC2)ncc1NC(=O)c1ccccn1	aSyn UTR act -93
Cc1ccccc1NC(=O)c1csc2c1CCCC2	aSyn UTR act -67
CNc1ncc(C(=O)c2ccc(Br)cc2)s1	aSyn UTR act -108.0
Oc1cccc(N2Cc3ccccc3C2)c1	aSyn UTR act -82
O=C(O)c1ccc(N/N=C/c2ccc3nccnc3c2)cc1	none
CCOC(=O)c1csc(NC(=O)C2CCCCC2)n1	aSyn UTR act -103
COC(=O)c1ccc(Sc2ccc(C)cc2)c(N)c1	aSyn UTR act -140.7
O=C(Nc1ccc(N2CCOCC2)cc1)c1cnccn1	none
O=c1c2ccccc2nc2c3ccccc3c(NCCN3CCOCC3)nn12	aSyn UTR act -345
COc1ccccc1/C=C/C(=O)c1ccc(NC(C)=O)cc1	aSyn UTR act -204.6
CC1CCCC(C)N1C(=O)CSc1nc2ccccc2s1 (centres undefined)	aSyn UTR act -99
N#C/C(C(=O)N1CCCCC1)=C1\Nc2ccccc2S1	aSyn UTR act -104
COc1ccc(/C=C/c2nc(N)nc(-c3ccccc3O)n2)cc1	aSyn UTR act -116
CSc1nc(N(C)NC(=O)c2ccc(F)cc2)c2ccccc2n1	none
CCN(CC)C(=N)/C(C#N)=N/Nc1ccc(C)cc1	aSyn UTR act -135.5
c1ccc(CSc2nccc(-c3ccco3)n2)cc1	aSyn UTR act -81.5
COc1cc(/C=C/c2ccc3cccc(O)c3n2)ccc1O	aSyn UTR act -66.6
CCCCc1ccc(-c2nc(N)n[nH]2)cc1	aSyn UTR act -99.7
CC(C)(C)c1nnc(NC(=O)COc2ccc3c(c2)OCO3)s1	aSyn UTR act -81
CC1(C)COC(/C=C/c2ccc([N+](=O)[O-])cc2)=N1	aSyn UTR act -93.0
CCOc1ccccc1-c1nc(-c2ccc(NC(=O)c3ccc(Br)o3)cc2)no1	aSyn UTR act -136
COc1cc(/C=C2\C(=N)N3N=CSC3=NC2=O)ccc1OS(=O)(=O)c1ccccc1[N+](=O)[O-]	aSyn UTR act -75
Cc1ccc(O)c(NC(=O)c2cc(-c3ccccc3Cl)on2)c1	aSyn UTR act -173
COc1ccc(OC)c(-c2cc(C3CCN(c4cc(Cl)nc(N)n4)CC3)[nH]n2)c1	none
Cc1ccc(-n2ncc(Cl)c2C(=O)NC2CC2)cc1	aSyn UTR act -153
Oc1ccc(Br)cc1C=Nc1cccn2cc(-c3ccccc3)nc12	aSyn UTR act -80.4
O=C(NNC(=S)Nc1ccccc1Cl)c1ccccc1Br	aSyn UTR act -94.1
COc1cccc(N/C=C/C(=O)c2ccc(OC)c(OC)c2)c1	aSyn UTR act -97.3
Cc1cccc(C(=O)N=c2sccn2C)c1[N+](=O)[O-]	aSyn UTR act -133
C(=C\c1ccccn1)/c1ccccn1	aSyn UTR act -115
CC(/C=N/NC(=O)c1cnccn1)=C\c1ccco1	aSyn UTR act -117
Cc1ccc(-c2nn(-c3ccccc3)cc2C(=O)Nc2ccc(C)c(S(=O)(=O)N3CCOCC3)c2)cc1	aSyn UTR act -110
N/C(=N\OC(=O)C1CCCCC1)c1ccccn1	aSyn UTR act -118.8
Cc1nc2c(ccc3nc(NC(=O)c4ccc5c(c4)OCCO5)sc32)s1	aSyn UTR act -116.6
CCOC(=O)c1ccc(NC(=O)N2CCCCC2)cc1	aSyn UTR act -92
CCOCC(=O)Nc1ccc2c(c1)OCCO2	aSyn UTR act -66.2
CCOC(=O)c1cnc2cc(-c3ccc(Cl)cc3)nn2c1N	aSyn UTR act -87
Cc1ccc(C2CCN(C(=O)Nc3ccc(F)cc3)C2)cc1 (centres undefined)	aSyn UTR act -125.2
Cc1ccn2cc(CSc3ccccc3)nc2c1	aSyn UTR act -88.2
COc1ccc(S(=O)(=O)n2ccc(-c3ccc4c(c3)CCC(C)(C)O4)n2)cc1	aSyn UTR act -103.4
COc1ccccc1Nc1nc(-c2cccs2)cs1	aSyn UTR act -254
Cc1cccc(-c2cc3nc(-c4ccccc4)cc(=O)n3[nH]2)c1	aSyn UTR act -103.2
O=C(COC(=O)c1ccc(O)cc1O)c1ccc(Cl)cc1	aSyn UTR act -96
COc1ccc(NC(=O)c2ccc3[nH]c(C)c(C)c3c2)cc1	aSyn UTR act -101
N/C(CS(=O)(=O)c1ccccn1)=N\OC(=O)c1ccccc1Cl	aSyn UTR act -114
CC(=O)n1nc(-c2ccccc2)cc1-c1ccccc1	aSyn UTR act -133
CC(=O)Nc1nc(-c2ccc3c(c2)CCN3C(=O)C2CC2)c(C)s1	aSyn UTR act -255
CCSc1nnc(NC(=O)C2CCCCC2)s1	aSyn UTR act -98
COc1cccc(-c2nnc(SCC(=O)Nc3cc(C)on3)o2)c1	aSyn UTR act -66.2
CSc1nc2ccc(NC(=O)CSc3nnc(N)s3)cc2s1	aSyn UTR act -119
CC(=O)c1ccc(NC(=O)Cc2cccs2)cc1	aSyn UTR act -84
O=C(Nc1cccc(O)c1)c1cc(-c2ccc3c(c2)OCO3)on1	none
CCN(CC)CCCNC(=O)c1sc2nc(-c3ccc(F)cc3)cn2c1C	aSyn UTR act -108
COc1ccc(NC(=O)c2ccccn2)cc1OC	aSyn UTR act -88
CN(C)c1ccc(/C=C/c2cccc[n+]2[O-])cc1	aSyn UTR act -101
COc1ccc(/C(C)=N/NC(=O)OC(C)(C)C)cc1[N+](=O)[O-]	aSyn UTR act -67.7
COc1cccc(N/C=C/C(=O)c2ccc(Br)cc2)c1	aSyn UTR act -116.6
Cc1nnc2n(c1=O)N=C(c1ccc(Cl)cc1)CS2	aSyn UTR act -93
Cc1cc(C(=O)Nc2sc(C)c(-c3ccc(F)cc3)c2C(N)=O)no1	aSyn UTR act -199.8
Cc1ccccc1-c1nnc(SCC(=O)N2CCCC2)o1	aSyn UTR act -135
Cc1cc(C)cc(NC(=O)/C(C#N)=C/c2cn(CC(=O)NCc3ccco3)c3ccccc23)c1	none
Cc1ccc2nc(SCn3nnc4ccccc4c3=O)[nH]c2c1	aSyn UTR act -139
CCN(CC)S(=O)(=O)c1ccc(-c2cn3cc(Cl)ccc3n2)cc1	aSyn UTR act -91
CCC(=O)N1CCc2nc(-c3ccccc3)sc2C1	aSyn UTR act -179
Brc1ccc(N=Nc2ccc3ccccc3n2)cc1	none
Cc1cccc(Nc2n[nH]c(C)c2[N+](=O)[O-])c1	aSyn UTR act -140.4
O=C(Cc1ccc(Br)cc1)Nc1ncc([N+](=O)[O-])s1	aSyn UTR act -105
O/N=C\c1cnc(N2CCN(c3ccccc3)CC2)s1	aSyn UTR act -75
Cc1ccc(C(=O)N/N=C2\CCc3ccccc32)c(C)c1	aSyn UTR act -139.1
Cc1ccc(OCc2cc(C(=O)N3CCCC3)no2)cn1	aSyn UTR act -70
